A collection of fitness landscapes (doi:10.1016/j.celrep.2020.107928)
In all, about 81,000 sequences were measured (“one-hybrid fitness for binding NBS DNA”: median about -0.1, highest 2% from about 0.36 on). For the sample, the highest values were picked, then their nearest neighbours and some sequences at random.

B1: Caulobacter ParB omega fusion; a variant is named by its letters at X, in order, B8GW30 (parent)
chain: MESVVVGEPGMSEGRRGLGRGLSALLGEVDAAPAQAPGEQLGGSREAPIEILQRNPDQPRRTFREEDLEDLSNSIREKGVLQPILVRPSPDTAGEYQIVAGERAWRAAQRAGLKTVPIMVRELDDLAVLEIGIIENVQRADLNVLEEALSYKVLMEKFERTQENIAQTIGKSXSHVANXMRLLXLPDEVQSYLVSGELTAXHARAIAAAADPVALAKQIIEGGLSVRETEALARKAPNLSAGKSKGGRPPRVKDTDTQALESDLSSVLGLDVSIDHRGSTGTLTITYATLEQLDDLCNRLTRGI

Variants of: B1
Experiment: one-hybrid fitness for binding NBS DNA (the Noc-binding site; scaled: cognate 1, non-cognate 0); higher = stronger binding
Conditions: with NBS DNA site
Method in brief: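 Values were rescaled so that cognate is 1 and non-cognate is 0. Each is a fitness, the log change in a variant's read ratio to wild type from Illumina reads of plasmids before and after selection, with three replicate libraries pooled and variants under 10 reads dropped. Selection of the Caulobacter ParB libraries, four specificity codons randomised, used E. coli USO with a HIS3 reporter, site 19 bp from the promoter, on M9-minus-histidine with 0.1 mM IPTG and 5 mM 3-AT for 48 hours at 37°C.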

Variant	one-hybrid fitness for binding NBS DNA
QINI	≤ 0.2
TTRR	0.378
TTKR	0.372
TCKR	0.262
TTDR	≤ 0.2
TTVR	≤ 0.2
TTYR	≤ 0.2
LKIL	≤ 0.2
PMKT	≤ 0.2
LRKL	≤ 0.2
DLDT	≤ 0.2
NAVF	≤ 0.2
TRTI	≤ 0.2
AVGC	≤ 0.2
RCVT	0.319
RRKT	0.814
RRKW	0.351
RGKT	0.24
RRVT	0.755
GGMT	≤ 0.2
TPSP	≤ 0.2
YMFT	≤ 0.2
KRVR	0.456
DRKR	0.238
KCVR	≤ 0.2

Variant	one-hybrid fitness for binding NBS DNA
KRKR	0.849
DRVR	≤ 0.2
KLKR	0.319
IHAG	≤ 0.2
CWRR	≤ 0.2
HRDS	≤ 0.2
RKNS	0.606
RKDP	≤ 0.2
RKDD	≤ 0.2
RKND	≤ 0.2
RKNN	≤ 0.2
RKDS	0.412
FIER	≤ 0.2
PSMI	≤ 0.2
EAPS	≤ 0.2
ECPR	≤ 0.2
EAPH	≤ 0.2
EAPR	0.408
EAIR	≤ 0.2
EAPF	0.532
HVLW	≤ 0.2
ITMG	≤ 0.2
VHNR	≤ 0.2
LWVP	≤ 0.2
VKGG	≤ 0.2

Variant	one-hybrid fitness for binding NBS DNA
EIGT	≤ 0.2
RTRT	0.704
RTSH	0.207
RTST	0.565
RTQT	0.537
RTPT	0.201
RTET	0.234
RTWT	0.356
RTYT	0.494
RTQM	≤ 0.2
RTSP	≤ 0.2
RTQC	≤ 0.2
RTIT	0.352
GGKA	≤ 0.2
AFLS	≤ 0.2
RKPM	≤ 0.2
QSHF	≤ 0.2
CTPF	≤ 0.2
PLPM	≤ 0.2
KIKM	≤ 0.2
HHNR	≤ 0.2
NSTM	≤ 0.2
RTGC	≤ 0.2
RTGG	≤ 0.2
RTGT	0.575

Variant	one-hybrid fitness for binding NBS DNA
YFNT	≤ 0.2
RCSK	≤ 0.2
RRSK	0.378
RRRK	0.41
RSSK	≤ 0.2
RRDK	≤ 0.2
RRYK	0.202
MRQS	≤ 0.2
MFRF	≤ 0.2
LRHC	≤ 0.2
KHAS	≤ 0.2
CVNW	≤ 0.2
REMW	≤ 0.2
IEPS	≤ 0.2
AEIR	≤ 0.2
AEPR	0.408
IEPR	0.427
IEYR	≤ 0.2
TEPR	≤ 0.2
LSRY	≤ 0.2
SFFN	≤ 0.2
EDND	≤ 0.2
AQKT	≤ 0.2
RCPR	≤ 0.2
RRID	≤ 0.2

Variant	one-hybrid fitness for binding NBS DNA
RCIR	0.294
RRPP	≤ 0.2
RRIR	0.686
RRPR	0.605
WWTF	≤ 0.2
WLEG	≤ 0.2
FKSG	≤ 0.2
IVTP	≤ 0.2
PVGL	≤ 0.2
RHMS	0.386
RKMD	≤ 0.2
RCMS	0.412
RHMD	≤ 0.2
RTMS	0.452
RKMN	≤ 0.2
RTMH	≤ 0.2
RPMS	≤ 0.2
RHMH	≤ 0.2
RKMS	0.586
RSMS	0.351
RTMD	≤ 0.2
WRRW	≤ 0.2
DIYS	≤ 0.2
HNSK	≤ 0.2
TLTK	≤ 0.2

Variant	one-hybrid fitness for binding NBS DNA
QTNS	0.629
QTDY	≤ 0.2
QTNF	0.244
QCNQ	0.222
QTNQ	0.377
QTDH	0.335
QTDQ	≤ 0.2
QSNY	≤ 0.2
QTNN	0.327
QTDS	0.331
QTNH	0.495
QTNY	0.431
HFFR	≤ 0.2
RCTP	≤ 0.2
EWRC	≤ 0.2
YVHE	≤ 0.2
VDSG	≤ 0.2
HSAM	≤ 0.2
VVYR	≤ 0.2
RTAP	≤ 0.2
RSAW	≤ 0.2
RSAS	0.424
RTAS	0.454
RTAD	≤ 0.2
RSAD	≤ 0.2

Variant	one-hybrid fitness for binding NBS DNA
RCAW	0.431
RSAP	≤ 0.2
RPAW	≤ 0.2
RMAH	≤ 0.2
RMAS	0.405
RMAN	≤ 0.2
SWHQ	≤ 0.2
IRHW	≤ 0.2
EMAM	≤ 0.2
DYQG	≤ 0.2
TGTL	≤ 0.2
WNAL	≤ 0.2
RIAS	0.345
RAAD	≤ 0.2
RLAP	≤ 0.2
RPAS	≤ 0.2
RHAN	≤ 0.2
RHAP	≤ 0.2
RCAS	0.476
RHAS	0.433
RLAH	≤ 0.2
RAAH	≤ 0.2
RAAS	0.368
RLAS	0.383
TIIA	≤ 0.2

Variant	one-hybrid fitness for binding NBS DNA
APSV	≤ 0.2
HMQC	≤ 0.2
LRDK	≤ 0.2
SENT	≤ 0.2
LQVS	≤ 0.2
PPFG	≤ 0.2
RSHK	≤ 0.2
QQTR	0.648
QQTC	≤ 0.2
QQTP	≤ 0.2
QQTS	0.433
QQTD	≤ 0.2
QQTF	≤ 0.2
QQTH	0.264
QQTT	0.464
QQTN	≤ 0.2
WSIE	≤ 0.2
GCAR	≤ 0.2
RQSC	≤ 0.2
YATR	≤ 0.2
SEFT	≤ 0.2
STWN	≤ 0.2
SNPF	≤ 0.2
LHCS	≤ 0.2
CNGF	≤ 0.2

Variant	one-hybrid fitness for binding NBS DNA
FEEV	≤ 0.2
LQET	≤ 0.2
RADS	≤ 0.2
RANH	≤ 0.2
RARN	≤ 0.2
RARS	0.564
RAWS	0.262
RAIS	≤ 0.2
RAYS	0.423
RARH	0.306
RANS	0.484
DPHT	≤ 0.2
NPRM	≤ 0.2
HYCF	≤ 0.2
GLER	≤ 0.2
NTPI	≤ 0.2
RRQG	0.377
RRQD	≤ 0.2
RCQH	0.228
RRQN	0.322
RRQH	0.447
RRQS	0.69
RRQP	≤ 0.2
RCQG	≤ 0.2
RSQG	≤ 0.2

Variant	one-hybrid fitness for binding NBS DNA
PGAA	≤ 0.2
NLQS	≤ 0.2
HATK	≤ 0.2
WPRM	≤ 0.2
LVQN	≤ 0.2
DLGR	≤ 0.2
GFTS	≤ 0.2
QYVN	≤ 0.2
QYKR	0.99
QYVP	≤ 0.2
QYVR	0.381
NYKR	≤ 0.2
EYKR	≤ 0.2
KYYF	≤ 0.2
SYTG	≤ 0.2
PAEC	≤ 0.2
TFLC	≤ 0.2
RTRD	≤ 0.2
RTYR	0.522
RTPR	0.208
RCWR	0.405
RTGH	0.271
RTIR	0.354
RPWR	≤ 0.2
RTER	0.262

Variant	one-hybrid fitness for binding NBS DNA
RSWR	0.27
RTGP	≤ 0.2
RTGR	0.622
RTRR	0.818
WHGR	≤ 0.2
SVYC	≤ 0.2
DNYS	≤ 0.2
AQDG	≤ 0.2
RTSF	≤ 0.2
RTSC	≤ 0.2
RTHG	≤ 0.2
RTHR	0.631
RTSR	0.576
RTNP	≤ 0.2
RTCR	0.53
RTCN	≤ 0.2
RTDR	0.282
RTNR	0.744
RTCD	≤ 0.2
RTHM	≤ 0.2
MTRH	≤ 0.2
GPMF	≤ 0.2
VYNT	≤ 0.2
NQFD	≤ 0.2
GLEG	≤ 0.2

Variant	one-hybrid fitness for binding NBS DNA
DQKV	≤ 0.2
ATVV	≤ 0.2
THMM	≤ 0.2
RTLQ	≤ 0.2
RTQN	≤ 0.2
RTWR	0.404
RTWP	≤ 0.2
RTQP	≤ 0.2
RTLR	0.461
RTLH	≤ 0.2
RTQR	0.575
RTWD	≤ 0.2
QGED	≤ 0.2
DAQE	≤ 0.2
GQLV	≤ 0.2
RKAT	0.643
RCFT	0.423
RKAG	≤ 0.2
RPFT	≤ 0.2
RKAK	≤ 0.2
RKFT	0.437
RKFH	0.212
RKFD	≤ 0.2
RSFT	≤ 0.2
ALQE	≤ 0.2

Variant	one-hybrid fitness for binding NBS DNA
NTTI	≤ 0.2
VKDD	≤ 0.2
SFVF	≤ 0.2
WRVA	≤ 0.2
QRID	≤ 0.2
QCIR	0.476
QPIR	≤ 0.2
QKPR	0.271
QKIR	0.37
QRPR	0.543
QSIR	0.336
QKIH	≤ 0.2
QRPN	≤ 0.2
QRIR	0.686
QRIF	≤ 0.2
